D1 antagonist = blocks dopamine activation of the human D1 receptor; P21728; HEK293 TREx D1 cells, calcium flux, dopamine EC80; hits give low values; activity change, negative = inhibition, % at 10 µM; actives 3.2% (n = 360,000); in the data active = activity change below about -30%; note: % is set by controls: 0 for no effect and ±100 for the full control effect
Target sequence (P21728 whole entry, looked up): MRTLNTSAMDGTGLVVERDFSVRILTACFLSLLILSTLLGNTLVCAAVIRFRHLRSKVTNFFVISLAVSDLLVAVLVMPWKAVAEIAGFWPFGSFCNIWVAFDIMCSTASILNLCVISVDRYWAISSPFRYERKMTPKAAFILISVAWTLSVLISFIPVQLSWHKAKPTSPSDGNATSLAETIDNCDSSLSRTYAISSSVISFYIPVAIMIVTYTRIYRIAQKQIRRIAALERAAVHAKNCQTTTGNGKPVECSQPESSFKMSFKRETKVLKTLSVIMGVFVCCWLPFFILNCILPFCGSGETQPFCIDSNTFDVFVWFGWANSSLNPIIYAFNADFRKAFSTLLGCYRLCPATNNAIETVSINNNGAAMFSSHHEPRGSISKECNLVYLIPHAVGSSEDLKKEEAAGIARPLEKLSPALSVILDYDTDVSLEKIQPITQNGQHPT
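After overnight tetracycline induction at 30 C, force-coupled D1 HEK293 cells took up a no-wash calcium dye at room temperature. Compounds were added and monitored 180 s, and the response to EC80 dopamine was then recorded.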
TRHR enhancer-1 = allosteric enhancers of human TRH receptor; P34981; TRHR cells, fluo-8 calcium fluorescence, EC20 TRH enhancement; enhancement, % at 2 µM; actives 0.66% (n = 360,000); in the data active = enhancement above about 30%; note: 0% is about no effect
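Enhancer read-out: after compound pinning and an initial kinetic agonist-mode read, an EC20 of TRH (10 nM final) was injected and fluo-8 calcium signal (Ex 480/Em 530) followed at 1 s/cycle for 100 cycles in TRHR-expressing cells.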
D1 potentiator = enhances dopamine response at the human D1 receptor. P21728. HEK293 TREx D1 cells, calcium flux, dopamine EC20 potentiation. potentiation, % at 10 µM. actives 0.036% (n = 360,000). AID 504651; in the data active = potentiation above about 30%; note: 0% is about no effect
TRHR agonist-1 = activates the human TRH receptor. P34981. TRHR cells, calcium flux fluo-8, FDSS agonist mode. activation, % at 2 µM. actives 0.18% (n = 360,000). AID 493084; in the data active = activation above about 30%; note: 0% is about no effect
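Fluo-8-loaded TRHR cells; 10 s baseline, compound added, kinetic Ca2+ fluorescence read 1/s, agonist mode.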
Epigenetic reg = derepresses silenced GFP reporter in murine cells; murine LDR cells, GFP reporter derepression, 30 h; Potency, µM (titrated, usually from 53.9 µM), for the others: top-dose GFP activation, usual class: activators; actives 0.2% (n = 280,000); AID 1865; note: potency is the fitted concentration of half-maximal effect; % of control where 0% means no effect; nearly all actives have a fitted effect of over 60% in size
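Murine LDR cells carrying a silenced, genomically integrated CMV-driven GFP reporter were exposed to compound for 30 hours at 37 C. After PBS washes, GFP-positive cells (20–120 um objects) were counted by laser-scanning microplate cytometry.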
D1 ag = human D1 receptor agonism. AID 504660. actives 1% (n = 360,000). HEK293 T-REx D1 cells, calcium flux, agonist mode. activation, % at 2 µM; in the data active = activation above about 30%; note: 0% is about no effect
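Tetracycline-induced HEK293 TREx D1 cells, force-coupled to calcium signalling, were dye-loaded with a no-wash calcium kit. Compound was pin-added after a 10 s baseline. Fluorescence was read kinetically at 1 cycle/s for 180 s, with calcium rises flagged as agonism.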
TRHR enhancer-2 = confirmation of human TRH receptor allosteric enhancers. shares compounds with TRHR enhancer-1. TRH receptor cell assay, enhancer confirmation qHTS. activity change, negative = inhibition, % at 46.1 µM. 970 tested, under 10 active. AID 493076;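 note: compound effect scored on response to added TRH at EC20 of 10 nM; 0% is about no effect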
TRHR agonist-2 = confirmation of human TRH receptor agonists | shares compounds with TRHR enhancer-1 | TRHR-expressing cells, agonist activation read-out | Potency, µM (highest dose often 46.1 µM), without a hit: top-dose activation, actives largely listed as activators | actives 8% (n = 970); note: potency is the fitted concentration of half-maximal effect; 0% is about no effect; nearly all actives have a fitted effect of over 75% in size
* = called active by the depositor; ? = inconclusive; . = no result given; [ ] = remark or other dose. An excerpt weighted towards active compounds, which were near 4.6% of everything screened. Unless noted, calls come from the whole dose curve; as a rule, active = well fitted curve in the direction sought with a large enough effect; inconclusive = small, poorly fitted or top-dose-only effect, or another doubt; inactive = no such curve, though single readings can be large; an effect the other way counts as inactive or inconclusive.

SMILES | D1 antagonist | TRHR enhancer-1 | D1 potentiator | TRHR agonist-1 | Epigenetic reg | D1 ag | TRHR enhancer-2 | TRHR agonist-2
Cc1ccccc1NC(=S)N(Cc1cccnc1)Cc1ccccc1Cl | 11 | 47* | -6 | -1 | 1% | 2 | ? | 6%
NCC/C=C1/c2ccccc2CSc2ccccc21 | -5 | 0 | -5 | 2 | 2% | 21 | . | .
CC(NS(C)(=O)=O)C(c1cccs1)N1CCN(c2ccccc2)CC1 (centres undefined) | 23 | 59* | 4 | 1 | -1% | 1 | -3 | 2%
COc1ccc(-c2cc(C(=O)NCCN3CCOCC3)c3cc(C(C)C)ccc3n2)cc1 | 2 | 47* | 1 | 3 | . | 4 | 1 | 1%
CC(=O)Nc1nc2n(n1)C(c1ccccc1)C=C(c1ccccc1)N2 (centres undefined) | -8 | 2 | -13 | 39* | 0% | 9 | -2 | ?
CCCNC(=O)c1nc(C)n(-c2cc(Cl)ccc2Cl)n1 | -9 | 64* | -4 | 0 | -4% | 2 | 1 | 1%
CCN1/C(=C/C=C/C=C/c2sc3ccccc3[n+]2CC)Sc2ccccc21 | -11 | -8 | -3 | 0 | -1% | 1 | . | .
Cn1cc(S(=O)(=O)c2cccc(Cl)c2)c(=O)c2cc(F)c(N3CCN(c4ccccc4)CC3)cc21 | 9 | 59* | 0 | -1 | 0% | 4 | 1 | 0%
Cc1nn(C)c(Oc2cccc(Cl)c2)c1C#N | 2 | 1 | 1 | -1 | 6% | 0 | . | .
COc1ccccc1C1CC(=O)N(c2cccc(C(F)(F)F)c2)C2=C1C(=O)OC2 (centres undefined) | -1 | -9 | -3 | 10 | -1% | 2 | . | .
Cc1cccc(-n2ncc3c(NCCN4CCOCC4)ncnc32)c1 | -3 | 19 | -3 | 0 | -1% | 1 | . | .
COc1ccc(CNCC(O)COc2ccc(C)cc2[N+](=O)[O-])cc1 (centres undefined) | -10 | 2 | -14 | 34* | 11% | 22 | 4 | 2%
COc1ccc(-n2cc(C(=O)N(CCN(C)C)Cc3ccccc3)c3ccccc3c2=O)cc1 | -3 | 74* | -1 | 2 | 0% | 5 | -3 | 1%
CN1CCN(c2ccc(S(=O)(=O)N3CCCCC3)cc2N)CC1 | 5 | 60* | 3 | 2 | . | 4 | 1 | -1%
CCc1cccc(NC(=O)CN2CCCN(Cc3cccc(C)c3)S2(=O)=O)c1 | -1 | 4 | 1 | -1 | -5% | 5 | . | .
CN(C[C@H](Cc1ccccc1)N(CCN(CCc1ccccc1)N=O)N=O)N=O | 19 | 43* | -4 | 0 | 0% | -5 | -5 | 3%
C=CCN1C(=O)c2ccccc2C1(O)Cc1ccccc1 (centres undefined) | -22 | 4 | 1 | 0 | . | 1 | . | .
C=CCn1c(=O)c2ccccc2n2c(SC(C)C(N)=O)nnc12 (centres undefined) | -6 | 45* | -6 | -1 | . | 2 | -1 | -1%
CNCCC=C1c2ccccc2C=Cc2ccccc21 | . | . | . | . | 0%[16.9 µM] | . | . | .
CN1CCN(C(=O)CSc2ccc(Cl)cc2)CC1 | 10 | 43* | -3 | 0 | 0% | 0 | 6 | 0%
O=C(c1cnc(N2CCCCC2)c2ccccc12)N1CCN(c2ccc(F)cc2)CC1 | 15 | -8 | -3 | 0 | 0% | 2 | . | .
CCN1CCN(Cc2c(O)ccc3c2O/C(=C\c2ccc(C)cc2)C3=O)CC1 | -1 | -6 | -7 | 26 | 1% | 19 | 7 | ?

Screening results deposited in PubChem BioAssay by National Center for Advancing Translational Sciences (NCATS).
